# System: Vero E6 infected with SARS-CoV-2
# Assay: inhibition of SARS-CoV-2 cytopathic effect; higher = more antiviral protection, active = above 15
# Details: 48 h
SMILES,inhibition of SARS-CoV-2 cytopathic effect (1 nM),inhibition of SARS-CoV-2 cytopathic effect (8.33 nM),inhibition of SARS-CoV-2 cytopathic effect (100 nM),inhibition of SARS-CoV-2 cytopathic effect (833.33 nM),inhibition of SARS-CoV-2 cytopathic effect (10000 nM)
Nc1ncnc2nc(-c3ccc(N4CCOCC4)nc3)cc(-c3cccc(Br)c3)c12,-0.77% (inactive),-1.24% (inactive),-5% (inactive),-0.05% (inactive),-1.01% (inactive)
OC[C@H]1O[C@@H](OCCc2ccc(O)cc2)[C@H](O)[C@@H](O)[C@@H]1O [salidroside],-0.77% (inactive),0.23% (inactive),-0.6% (inactive),0.45% (inactive),-0.54% (inactive)
NC(=O)c1ccc2[nH]ccc2c1,-2.02% (inactive),0.22% (inactive),0.99% (inactive),0.03% (inactive),3.72% (inactive)
C=CCc1cccc(/C=N/NC(=O)CN2CCN(Cc3ccccc3)CC2)c1O,0.07% (inactive),0.95% (inactive),4.72% (inactive),0.65% (inactive),-2.23% (inactive)
Cc1ccc(-n2nc(C(C)(C)C)cc2NC(=O)NCc2cc(F)ccc2Oc2ccc3c(cnn3CCO)c2)cc1 [pexmetinib],-0.97% (inactive),-3.1% (inactive),0.01% (inactive),5.81% (inactive),3.62% (inactive)
O=C(N[C@H]1CN2CCC1CC2)c1ccc(Cl)cc1,1.35% (inactive),0.97% (inactive),1.21% (inactive),0.86% (inactive),1.51% (inactive)
CCCCOC(=O)c1ccccc1Nc1cccc(C(F)(F)F)c1 [ufenamate],2.83% (inactive),2.78% (inactive),0.41% (inactive),1.79% (inactive),0.16% (inactive)
COc1cc2c(c(OC)c1OC)-c1ccc(OC)c(=O)cc1[C@@H](NC(C)=O)CC2 [colchicine],2.74% (inactive),2.19% (inactive),0.8% (inactive),-0.41% (inactive),1.35% (inactive)
CNC(C)(C)Cc1ccccc1 [mephentermine],-6.95% (inactive),-4.1% (inactive),-6.2% (inactive),-3.76% (inactive),2.65% (inactive)
COCCOC(=O)C1=C(C)NC(C)=C(C(=O)OC(C)C)C1c1cccc([N+](=O)[O-])c1 (stereo not given) [nimodipine],-2.49% (inactive),-0.07% (inactive),-1% (inactive),1.52% (inactive),1.16% (inactive)
FC(F)OC(F)(F)C(F)Cl (stereo not given) [enflurane],1.24% (inactive),0.43% (inactive),1.56% (inactive),-3.51% (inactive),-3.14% (inactive)
CC(C)(S)C(=O)N[C@@H](CS)C(=O)O [bucillamine],0.66% (inactive),4.25% (inactive),5.04% (inactive),3.9% (inactive),-4% (inactive)
O=C(O)c1ccccc1O [salicylic-acid],1.59% (inactive),-5.54% (inactive),-2.37% (inactive),0.26% (inactive),1.57% (inactive)
COc1ccc(Br)cc1S(=O)(=O)NC(=O)/C=C/c1ccccc1Cc1ccc2ccccc2c1,1.22% (inactive),1.19% (inactive),1.93% (inactive),3.35% (inactive),-0.51% (inactive)
O=C(O)C1CN(Cc2ccc(-c3nc4cc(Cc5ccccc5F)ccc4s3)c(F)c2)C1,1.34% (inactive),1.1% (inactive),2.02% (inactive),0.03% (inactive),1.58% (inactive)
O=C(CCCl)NCc1ccccc1 [beclamide],-5.2% (inactive),-1.11% (inactive),0.49% (inactive),0.86% (inactive),-1.73% (inactive)
CN1CCN(c2ccc(/C=C(\C#N)c3ccccc3Br)cc2)CC1,2.51% (inactive),-1.94% (inactive),-3.13% (inactive),-2.26% (inactive),-2.17% (inactive)
CCN(CC)CCCCN1c2ccccc2Oc2ccc(Cl)cc21,0.59% (inactive),-2.15% (inactive),-2.29% (inactive),-3.45% (inactive),40.9% (active)
COc1ccc2[nH]c(-c3ccccc3)c(CCNC(C)=O)c2c1 [2-phenylmelatonin],0.42% (inactive),-1.88% (inactive),0.56% (inactive),-2.59% (inactive),-0.4% (inactive)
O=C1NN(C(=O)Nc2ccc(Br)cc2)[C@@H](c2ccccc2)[C@@H]1c1ccccc1,0.57% (inactive),1.35% (inactive),-2.12% (inactive),-0.26% (inactive),-1.96% (inactive)
CCC(=O)NS(=O)(=O)c1ccc(-c2c(-c3ccccc3)noc2C)cc1 [parecoxib],-0.31% (inactive),0.02% (inactive),1.66% (inactive),1.26% (inactive),-1.54% (inactive)

SMILES,inhibition of SARS-CoV-2 cytopathic effect (1 nM),inhibition of SARS-CoV-2 cytopathic effect (8.33 nM),inhibition of SARS-CoV-2 cytopathic effect (100 nM),inhibition of SARS-CoV-2 cytopathic effect (833.33 nM),inhibition of SARS-CoV-2 cytopathic effect (10000 nM)
CCn1c(-c2nonc2N)nc2cncc(CNC3CCNCC3)c21,0.63% (inactive),-1.43% (inactive),-0.75% (inactive),-2.49% (inactive),-3.57% (inactive)
COc1cc2c(NC3CCN(C)CC3)nc(N3CCCN(C)CC3)nc2cc1OCCCN(C)C,2.93% (inactive),3.22% (inactive),3.09% (inactive),3.57% (inactive),4.51% (inactive)
C[C@@]1(C(=O)O)NCCc2cc(O)c(O)cc21 [salsolinol-1-carboxylic-acid],0.05% (inactive),-1.48% (inactive),-1.16% (inactive),2.45% (inactive),1.69% (inactive)
C[C@@H](NC(=O)c1ncnc(N)c1Cl)c1ncc(C(=O)Nc2cc(C(F)(F)F)c(Cl)cn2)s1,-0.01% (inactive),6.23% (inactive),4.35% (inactive),4.42% (inactive),-1.31% (inactive)
CN(Cc1ccccc1)C(=O)[C@H](Cc1ccc2ccccc2c1)NC(=O)[C@@H]1CCCN1C(=O)Nc1ccccc1[N+](=O)[O-],-0.58% (inactive),2.06% (inactive),3.45% (inactive),5.13% (inactive),1.31% (inactive)
Cc1cc(=O)n(-c2ccccc2)n1C [phenazone],1.97% (inactive),-0.88% (inactive),-1.01% (inactive),-0.52% (inactive),0.53% (inactive)
CC(=O)Nc1c(I)c(C(=O)O)c(I)c(N(C)C(C)=O)c1I [metrizoic-acid],-1.11% (inactive),0.34% (inactive),0.21% (inactive),2.48% (inactive),1.65% (inactive)
COc1cc(N)c(Cl)cc1C(=O)CCC1CCN(CCNS(C)(=O)=O)CC1,-0.46% (inactive),-0.03% (inactive),0.79% (inactive),0.95% (inactive),-0.74% (inactive)
CC[C@H](Nc1ncnc2[nH]cnc12)c1nc2cccc(F)c2c(=O)n1-c1ccccc1 [idelalisib],-1.64% (inactive),2.2% (inactive),1.98% (inactive),3.57% (inactive),-3.36% (inactive)
CCCCN1CCCCC1C(=O)Nc1c(C)cccc1C (stereo not given) [bupivacaine],2.92% (inactive),-0.56% (inactive),-2.62% (inactive),1.82% (inactive),0.61% (inactive)
OCc1ccccc1O[C@@H]1O[C@H](CO)[C@@H](O)[C@H](O)[C@H]1O [salicin],0.33% (inactive),2.34% (inactive),1.75% (inactive),2.27% (inactive),5.91% (inactive)
NC[C@H]1O[C@H](O[C@H]2[C@H](O)[C@@H](O[C@H]3O[C@H](CO)[C@@H](O)[C@H](N)[C@H]3O)[C@H](N)C[C@@H]2N)[C@H](N)C[C@@H]1O [tobramycin],-1.08% (inactive),1.78% (inactive),-0.88% (inactive),0.11% (inactive),0.19% (inactive)
Nc1nc(-c2ccc(Cl)c(Cl)c2)c(-c2ccncc2)s1,-1.24% (inactive),1.18% (inactive),-2.7% (inactive),-2.03% (inactive),-0.28% (inactive)
O.O=[Si]=O.O=[Si]=O.O=[Si]=O.O=[Si]=O.[O]=[Mg].[O]=[Mg].[O]=[Mg],-4.07% (inactive),0.07% (inactive),-1.66% (inactive),5.91% (inactive),8.79% (inactive)
CC(C)(C)Nc1nc(Nc2ccc(C(N)=O)cc2)cc(N)c1C#N,-1.51% (inactive),-2.29% (inactive),-0.39% (inactive),-2.89% (inactive),-1.36% (inactive)
N[C@@H](CS(=O)O)C(=O)O [L-cysteinesulfinic-acid],0.48% (inactive),0.74% (inactive),1.16% (inactive),-1.19% (inactive),2.03% (inactive)
Cc1cc(O)c(C(C)C)cc1Cl [chlorothymol],0.21% (inactive),0.56% (inactive),2.72% (inactive),0.49% (inactive),-5.16% (inactive)
O=C1NC(=O)c2cc(Nc3ccccc3)c(Nc3ccccc3)cc21,-1.24% (inactive),1.7% (inactive),-0.24% (inactive),0.41% (inactive),1.85% (inactive)
C[C@]12CCC(=O)C=C1CC[C@@H]1[C@@H]2CC[C@@]2(C)[C@H]1CC[C@]2(O)C(=O)CO [cortodoxone],-0.53% (inactive),-0.71% (inactive),1.21% (inactive),0.07% (inactive),-1.41% (inactive)
C[N+]12CCC(CC1)C(OC(=O)C(O)(c1ccccc1)c1ccccc1)C2 (stereo not given) [clidinium],-2.04% (inactive),1.76% (inactive),-0.23% (inactive),0.86% (inactive),-1.97% (inactive)

# From the supplement of paper PMC13380429
